# Assay results taken from the supplement of paper PMC9262897, “Low-cost anti-mycobacterial drug discovery using engineered E. coli” (Nature Communications, 2022).
# Structures can show the parent of a compound that is named as a salt. ± gives the standard deviation of the averaged measurements.
# Columns and labels:
# Assay in all cases: growth (OD600 after 10 h); higher = more growth (less inhibition)
# [1] = test system: E. coli TESEC Alr+ wild-type control; conditions: compound 0.1 mM; raw OD600 reference: median of DMSO wells 0.241, cell-free background 0.041
# Method: (§1)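 TESEC Mtb Alr E. coli, or the Alr+ wild-type control, in 384-well plates with Prestwick library compounds at 0.1 mM and 1% DMSO, across arabinose induction levels of 1E3 to 1E7 nM. Growth is read as OD600 after 10 h at 37 °C in triplicate biological replicates.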
# E. coli TESEC Mtb Alr [2] = conditions: compound 0.1 mM
# Method: as §1
# E. coli TESEC Mtb Asd = conditions: compound 0.1 mM
# Method: (§2)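 TESEC E. coli strains in which the native enzyme is deleted and replaced by arabinose-inducible Mtb Asd, DapB, CysH or TrpD, each grown in its selective medium. Strains were screened against the Prestwick library at 0.1 mM and 1% DMSO in 384-well format at low and high arabinose induction. Growth is read as OD600 after 10 h in triplicate.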
# E. coli TESEC Mtb DapB = conditions: compound 0.1 mM
# Method: as §2
# [3] = test system: E. coli TESEC Alr+ wild-type control; conditions: compound 0.1 mM; raw OD600 reference: median of DMSO wells 0.49, cell-free background 0.052
# Method: (§3)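 TESEC Mtb Alr E. coli (ΔaraC ΔtolC ΔentC Δalr ΔdadX, arabinose-inducible Mtb Alr) or the Alr+ wild-type control strain, grown in defined M9-fructose medium without D-alanine in 96-well plates with Prestwick library compounds at 0.1 mM and 1% DMSO. Low Alr induction is 0.1 µM arabinose and high induction is 10 mM arabinose.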
# E. coli TESEC Mtb Alr [4] = conditions: compound 0.1 mM; remark: listed apart in the source
# Method: as §3
# [5] = arabinose 1000 nM, raw OD600 reference: median of DMSO wells 0.294, cell-free background 0.041
# [6] = arabinose 10000 nM, raw OD600 reference: median of DMSO wells 0.264, cell-free background 0.041
# [7] = arabinose 100000 nM, raw OD600 reference: median of DMSO wells 0.201, cell-free background 0.041
# [8] = arabinose 1000000 nM, raw OD600 reference: median of DMSO wells 0.193, cell-free background 0.041
# [9] = arabinose 10000000 nM, raw OD600 reference: median of DMSO wells 0.146, cell-free background 0.041
# [10] = arabinose induction (level): High, raw OD600 reference: median of DMSO wells 0.331, cell-free background 0.041
# [11] = arabinose induction (level): Low, raw OD600 reference: median of DMSO wells 0.417, cell-free background 0.041
# [12] = arabinose induction (level): High, raw OD600 reference: median of DMSO wells […], cell-free background 0.041
# [13] = arabinose induction (level): Low, raw OD600 reference: median of DMSO wells 0.227, cell-free background 0.041
# [14] = arabinose 100 nM, raw OD600 reference: median of DMSO wells 0.413, cell-free background 0.052
# [15] = arabinose 10000000 nM, raw OD600 reference: median of DMSO wells […], cell-free background 0.052
SMILES,growth [1],growth (E. coli TESEC Mtb Alr [2]; [5]),growth (E. coli TESEC Mtb Alr [2]; [6]),growth (E. coli TESEC Mtb Alr [2]; [7]),growth (E. coli TESEC Mtb Alr [2]; [8]),growth (E. coli TESEC Mtb Alr [2]; [9]),growth (E. coli TESEC Mtb Asd; [10]),growth (E. coli TESEC Mtb Asd; [11]),growth (E. coli TESEC Mtb DapB; [12]),growth (E. coli TESEC Mtb DapB; [13]),growth [3],growth (E. coli TESEC Mtb Alr [4]; [14]),growth (E. coli TESEC Mtb Alr [4]; [15])
CN1C(C(=O)Nc2ccccn2)=C(O)c2sccc2S1(=O)=O [Tenoxicam],0.195 ± 0.0081,0.238 ± 0.0097,0.223 ± 0.0086,0.212 ± 0.0097,0.152 ± 0.0064,0.139 ± 0.0027,0.281 ± 0.11,0.223 ± 0.01,0.185 ± 0.0085,0.18 ± 0.0088,0.493 ± 0.051,0.375 ± 0.05,0.277 ± 0.01
O=C(O)COC(=O)Cc1ccccc1Nc1c(Cl)cccc1Cl [Aceclofenac],0.154 ± 0.0035,0.205 ± 0.019,0.223 ± 0.015,0.12 ± 0.007,0.141 ± 0.0064,0.132 ± 0.012,0.205 ± 0.026,0.263 ± 0.011,0.156 ± 0.0075,0.176 ± 0.028,0.424 ± 0.0057,0.352 ± 0.034,0.244 ± 0.015
Clc1cccc(Cl)c1NC1=NCCN1 [Clonidine hydrochloride],0.245 ± 0.01,0.289 ± 0.0065,0.261 ± 0.0058,0.201 ± 0.023,0.173 ± 0.0049,0.145 ± 0.011,0.377 ± 0.03,0.422 ± 0.016,0.195 ± 0.012,0.26 ± 0.034,0.462 ± 0.014,0.407 ± 0.013,0.375 ± 0.017
CCN(CC)CCCC(C)Nc1c2ccc(Cl)cc2nc2ccc(OC)cc12 (stereo not drawn) [Quinacrine dihydrochloride hydrate],0.0702 ± 0.00072,0.0775 ± 0.016,0.0444 ± 0.00085,0.104 ± 0.0031,0.04497 ± 0.00023,0.1 ± 0.0037,0.0701 ± 0.0057,0.0679 ± 0.006,0.156 ± 0.022,0.0986 ± 0.073,0.125 ± 0.049,0.421 ± 0.0083,0.222 ± 0.025
NCc1ccc(S(N)(=O)=O)cc1 [Mafenide hydrochloride],0.248 ± 0.0039,0.295 ± 0.021,0.259 ± 0.0097,0.187 ± 0.015,0.177 ± 0.0036,0.14 ± 0.0058,0.358 ± 0.018,0.41 ± 0.044,0.199 ± 0.0035,0.251 ± 0.032,0.418 ± 0.046,0.418 ± 0.0068,0.373 ± 0.018
CC(C)(CO)C(O)C(=O)NCCCO (stereo not drawn) [Panthenol (D)],0.261 ± 0.0085,0.296 ± 0.01,0.261 ± 0.0092,0.216 ± 0.053,0.192 ± 0.0077,0.147 ± 0.0069,0.357 ± 0.034,0.409 ± 0.043,0.185 ± 0.0037,0.219 ± 0.024,0.5 ± 0.047,0.406 ± 0.011,0.287 ± 0.13
CS(=O)(=O)Nc1ccc([N+](=O)[O-])cc1Oc1ccccc1 [Nimesulide],0.1929 ± 0.00095,0.206 ± 0.0095,0.247 ± 0.0073,0.149 ± 0.0051,0.137 ± 0.0025,0.139 ± 0.0087,0.272 ± 0.088,0.329 ± 0.056,0.201 ± 0.0065,0.248 ± 0.091,0.3996 ± 0.002,0.359 ± 0.026,0.286 ± 0.01
N[C@@H](Cc1cc(I)c(Oc2ccc(O)c(I)c2)c(I)c1)C(=O)O [Liothyronine],0.18 ± 0.012,0.211 ± 0.012,0.2 ± 0.0047,0.177 ± 0.0039,0.134 ± 0.0031,0.162 ± 0.003,0.32 ± 0.038,0.152 ± 0.017,0.232 ± 0.0046,0.264 ± 0.017,0.36 ± 0.023,0.373 ± 0.035,0.272 ± 0.015
O=C(OCCOCCO)c1ccccc1Nc1cccc(C(F)(F)F)c1 [Etofenamate],0.0458 ± 0.00036,0.0491 ± 0.0032,0.0483 ± 0.00084,0.049 ± 0.0019,0.0472 ± 0.002,0.0499 ± 0.0013,0.0525 ± 0.0012,0.0509 ± 0.0012,0.0997 ± 0.078,0.0543 ± 0.0018,0.0535 ± 0.0025,0.185 ± 0.19,0.0516 ± 0.0022
Cn1c([N+](=O)[O-])cnc1COC(N)=O [Ronidazole],0.226 ± 0.0055,0.296 ± 0.007,0.27 ± 0.0076,0.161 ± 0.0087,0.149 ± 0.0036,0.164 ± 0.0025,0.241 ± 0.036,0.338 ± 0.016,0.187 ± 0.0036,0.253 ± 0.031,0.458 ± 0.0079,0.4333 ± 0.0022,0.285 ± 0.011
COc1cc(NC(C)CCCN)c2ncccc2c1 (stereo not drawn) [Primaquine diphosphate],0.0466 ± 0.00081,0.0463 ± 0.00081,0.04143 ± 0.00031,0.0508 ± 0.0023,0.043 ± 0.00026,0.0577 ± 0.0019,0.0857 ± 0.0065,0.0611 ± 0.0046,0.122 ± 0.092,0.0664 ± 0.0032,0.267 ± 0.025,0.38 ± 0.018,0.08 ± 0.024
Cc1ncc(C[n+]2csc(CCO)c2C)c(N)n1 [Thiamine hydrochloride],0.246 ± 0.0087,0.295 ± 0.0076,0.251 ± 0.0027,0.174 ± 0.014,0.185 ± 0.0064,0.129 ± 0.0017,0.354 ± 0.062,0.418 ± 0.062,0.227 ± 0.024,0.217 ± 0.015,0.451 ± 0.011,0.42 ± 0.0059,0.362 ± 0.02
CCCc1cc(=O)[nH]c(=S)[nH]1 [Propylthiouracil],0.241 ± 0.0062,0.289 ± 0.025,0.263 ± 0.0094,0.219 ± 0.034,0.195 ± 0.0092,0.152 ± 0.0063,0.431 ± 0.04,0.45 ± 0.047,0.199 ± 0.0093,0.194 ± 0.019,0.55 ± 0.1,0.41 ± 0.015,0.345 ± 0.043
CC(C)NCC(O)COc1ccc(COCCOC(C)C)cc1 (stereo not drawn) [Bisoprolol fumarate],0.227 ± 0.01,0.302 ± 0.01,0.254 ± 0.01,0.222 ± 0.032,0.192 ± 0.0099,0.14 ± 0.0055,0.391 ± 0.017,0.467 ± 0.07,0.184 ± 0.017,0.227 ± 0.027,0.448 ± 0.022,0.409 ± 0.016,0.37 ± 0.028
Nc1nc(N)c2nc(-c3ccccc3)c(N)nc2n1 [Triamterene],0.135 ± 0.0027,0.146 ± 0.012,0.12 ± 0.0045,0.138 ± 0.0069,0.0711 ± 0.0011,0.119 ± 0.0058,0.235 ± 0.014,0.411 ± 0.015,0.165 ± 0.0077,0.203 ± 0.046,0.422 ± 0.0047,0.416 ± 0.0074,0.122 ± 0.016
c1ccc2c(c1)CCCc1cc(NCCN3CCOCC3)nnc1-2,0.215 ± 0.0088,0.285 ± 0.013,0.278 ± 0.0085,0.17 ± 0.029,0.149 ± 0.0053,0.133 ± 0.0058,0.194 ± 0.055,0.477 ± 0.044,0.179 ± 0.0094,0.2 ± 0.013,0.4846 ± 0.0026,0.4087 ± 0.0033,0.328 ± 0.03
